Screens deposited in PubChem by National Center for Advancing Translational Sciences (NCATS).
Hits are enriched below; roughly 7.3% of the tested compounds scored in any of these assays.
NPC1 promoter act = activates the NPC1 promoter; Huh7 NPC1 promoter luciferase reporter, 24 h; Potency, µM (doses to about 9.22 µM), for the others: at the highest dose activation, hits mostly activators; 320,000 tested, 2.4% active; AID 485313; further: % of control where 0% means no effect; nearly all actives have a fitted effect of over 60% in size
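Readout is luciferase luminescence, reflecting NPC1 promoter activation in stably transfected Huh7 cells after 24 h compound exposure at 37 °C in reduced-serum medium with 10% FBS.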
FLuc modulator = firefly luciferase modulation, counter-screen for miR-21 project; 360,000 tested, 6.9% active; AID 588342; Potency, µM (series often up to 57.5 µM), for inactives: at the highest dose activity change, negative = inhibition, most hits filed as inhibitors; P08659; purified FLuc, Km substrates, luminescence inhibition;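 further: plate controls were vehicle for no effect and reference inhibitor for full effect; nearly all actives have a fitted effect of over 55% in size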
Target sequence (P08659 whole entry, looked up): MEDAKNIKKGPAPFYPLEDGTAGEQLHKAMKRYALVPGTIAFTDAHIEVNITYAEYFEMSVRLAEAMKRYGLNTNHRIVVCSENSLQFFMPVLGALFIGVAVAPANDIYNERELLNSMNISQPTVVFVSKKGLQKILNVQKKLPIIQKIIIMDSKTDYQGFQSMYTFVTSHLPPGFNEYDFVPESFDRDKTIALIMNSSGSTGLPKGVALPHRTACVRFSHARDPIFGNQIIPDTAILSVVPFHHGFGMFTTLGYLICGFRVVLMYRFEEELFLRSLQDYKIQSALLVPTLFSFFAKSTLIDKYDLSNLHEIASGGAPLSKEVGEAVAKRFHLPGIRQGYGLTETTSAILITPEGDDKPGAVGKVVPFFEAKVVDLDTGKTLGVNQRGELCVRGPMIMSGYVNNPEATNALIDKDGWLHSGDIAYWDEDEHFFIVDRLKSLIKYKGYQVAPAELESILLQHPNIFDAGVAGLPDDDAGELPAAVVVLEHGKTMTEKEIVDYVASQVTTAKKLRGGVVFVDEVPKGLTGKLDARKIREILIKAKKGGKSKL
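Purified P. pyralis luciferase, 10 nM final, with Km-level 10 uM D-luciferin and 10 uM ATP in 50 mM Tris acetate pH 7.5, 10 mM Mg acetate, 0.01% Tween-20, 0.05% BSA; 6-point qHTS titration about 60 µM downward; luminescence read.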
Rab9 promoter act = Rab9 promoter activation; Huh7 Rab9 promoter-luciferase reporter, luminescence, 24 h; Potency, µM (highest dose often 9.22 µM), without a hit: top-dose activation, negative = inhibition, actives largely listed as activators; 320,000 tested, 2.8% active; further: % of control where 0% means no effect; nearly all actives have a fitted effect of over 60% in size
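Cell-based reporter: Huh7 stable for Rab9 promoter-driven luciferase, plated in reduced-serum medium with 10% FBS at 1500 cells/well, compound-treated 24 h at 37 °C, luminescence read after 10 min reagent.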
KinaseGlo FLuc = blocks Kinase-Glo luciferase, a counter-screen artifact; 200,000 tested, 0.28% active; Potency, µM (top dose mostly 38.3 µM), for inactives: at the top dose activity change, negative = inhibition, hits mostly inhibitors; Kinase-Glo luciferase, ATP luminescence, 8 min; further: on the % scale 0 is the no-effect control and ±100 the full control effect; nearly all actives have a fitted effect of over 60% in size
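Kinase-Glo luciferase light output from ATP and luciferin was measured with 10 uM ATP, within the enzyme's linear range. Buffer: 50 mM imidazole pH 7.2, 50 mM KCl, 7 mM MgCl2, 0.01% Tween 20, 0.05% BSA; luminescence read after 8 min at ambient temperature.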
SMN2 splice enh = SMN2 splice variant enhancement. HEK293 SMN2-luciferase splicing reporter, luminescence, 30-36 h. Potency, µM (series often up to 46.1 µM), for the others: top-dose activity change, positive = activation, most hits filed as activators. 210,000 tested, 2.8% active; further: % of control where 0% means no effect; nearly all actives have a fitted effect of over 55% in size
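HEK293 cells carry an SMN2 minigene-luciferase reporter in which exon 7 inclusion puts luciferase in frame. Cells were seeded at 2000 cells/well, attached for 10-12 hours, then exposed to compounds for 30-36 hours at 37C before ONE-Glo luminescence.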
ELG1 genotox = genotoxicity induction in ELG1-luciferase HEK293T cells; HEK293T ELG1-luciferase reporter, luminescence, 16 h; Potency, µM (titrated, usually from 46 µM), for the others: top-dose activity change, positive = activation, most hits filed as activators; 330,000 tested, 1.3% active; AID 504466; further: % of control where 0% means no effect; nearly all actives have a fitted effect of over 60% in size
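Genotoxicity was scored as increased ELG1-luciferase reporter signal, measured by ONE-Glo luminescence (30 min, room temperature). Compound or vehicle exposure of the HEK293T reporter cells lasted 16 hr at 37°C.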
* hit, by the source's call; ? = inconclusive; nt = no result shown; [ ] = remark or other dose. The call rests on the fitted dose curve; in most records, active means well fitted curve in the direction sought with a large enough effect; inconclusive means small, poorly fitted or top-dose-only effect, or another doubt; inactive means no such curve, though single readings can be large; an effect the other way counts as inactive or inconclusive. Potency means the concentration at half of the fitted maximal effect.

SMILES | NPC1 promoter act | FLuc modulator | Rab9 promoter act | KinaseGlo FLuc | SMN2 splice enh | ELG1 genotox
CCCCN(C)C(=O)C1CCCN(c2ncnc3onc(C)c23)C1 (configuration not stated) | nt | -1% | nt | nt | nt | nt
Cc1ccc(/C=N/N=C/c2ccc(C)cc2)cc1 | ? | 2.4µM* | ? | -3% | ? | 21µM*
COc1ccc(-c2nc3c4ccccc4n(CC(=O)Nc4cc(F)ccc4F)c(=O)n3n2)cc1 | nt | -19% | nt | nt | nt | nt
Cc1ccc(-c2nnc(Nc3ccc(C(=O)N(C)C)cc3)c3ccccc23)cc1S(=O)(=O)NCC1CCCO1 (configuration not stated) | 2% | 11µM* | 15% | -2% | 5% | -5%
Cc1noc(C)c1-c1ccc2ncnc(NCc3ccccc3)c2c1 | nt | nt | nt | -3% | 2.8µM* | nt
Cc1cc(C)[n+]2[nH]c(N)c(N=Nc3ccccc3)c2n1 | 9% | 15µM* | 7% | nt | nt | 0%
O=C(Nc1cccnc1)c1cc(-c2ccc(Br)cc2)nc2ccccc12 | 0% | 17µM* | 0% | nt | nt | 0%
Cc1cccc(N2C(=O)CSC23C(=O)N(CC(=O)NCc2ccccc2Cl)c2ccccc23)c1 (configuration not stated) | nt | -4% | nt | nt | nt | nt
O=C1c2ccccc2C(=O)N1CSc1nnc(Nc2ccccc2F)s1 | 4% | 2% | 9% | 1% | 6.3µM* | 14%
COc1ccc(C(=O)Oc2c(Sc3ccc(C)cc3)c(C)nn2C(C)(C)C)c(OC)c1 | nt | -6% | nt | nt | -17% | nt
CC1CCCN(c2nc3c(-c4ccc(Cl)cc4)nnn3c3ccccc23)C1 (configuration not stated) | nt | 2% | nt | nt | 9% | nt
NC(=O)c1cc2ccccc2o/c1=N/NC(=O)c1cccs1 | 12% | -3% | 6% | 0% | 15% | -2%
Cc1ccccc1Nc1nc(N)nc(-c2oc3ccccc3c2C)n1 | ? | 21µM* | 2.2µM* | nt | nt | ?
Cn1c(=O)cc(OCCCC(=O)Nc2ccccn2)c2ccccc21 | -5% | 2% | -7% | -4% | 21% | 21µM*
CC(C)(C)n1ncc2c(=O)n(Cc3c(F)cccc3Cl)cnc21 | 20% | 24µM* | 4% | -6% | -15% | -9%
O=C(NCc1ccccc1Cl)c1ccc2c(c1)nnn2C1CCCC1 | nt | -19% | nt | nt | nt | nt
COc1ccc(/C=N/NC(=O)c2cc3cc(OC)c(OC)cc3[nH]2)cc1 | -2% | ? | 0% | nt | nt | 1%
c1cc(-c2cccs2)nc(-c2cccs2)c1 | 8% | 15µM* | 4% | -6% | 20% | 11%
c1ccc(-c2n[nH]c(-c3ccccn3)n2)cc1 | 2µM* | 12µM* | 3.5µM* | -3% | 11µM* | ?
Nc1nc(COc2ccc3ccccc3c2)cs1 | nt | 12µM* | nt | -1% | 30% | nt
COc1cccc2sc(NNC(=O)COc3ccccc3)nc12 | 4% | -1% | -1% | -1% | 5% | -2%
CCN(CC(=O)NCc1ccc(Cl)cc1)C(=O)Cc1ccccc1[N+](=O)[O-] | 2.5µM* | ? | 3.5µM* | nt | nt | ?
CN(C)c1ccc(C=Nc2ccccc2)cc1 | -1% | 0.43µM* | 1% | 1% | -8% | -1%
Cc1ccc2nc(NC(=O)c3ccco3)sc2c1 | ? | 0.27µM* | 0.79µM* | ? | 1.1µM* | 0.21µM*
c1ccc(COc2ccc(-c3csnn3)cc2)cc1 | 1.8µM* | 2.4µM* | 2.8µM* | -7% | ? | 26%
SMILES | NPC1 promoter act | FLuc modulator | Rab9 promoter act | KinaseGlo FLuc | SMN2 splice enh | ELG1 genotox
Cc1ccc(NC(=O)Cn2c(=O)n(-c3ccc(CC(=O)NCC4CCCO4)cc3)c(=O)c3ccccc32)cc1 (configuration not stated) | nt | -2% | nt | nt | 0% | nt
Cn1nc(-c2ccccc2)nc1-c1ccccc1 | ? | 21µM* | ? | nt | nt | 12%
CC(C)c1ccccc1NC(=O)CN1C(=O)c2cccc3cccc1c23 | nt | 1% | nt | nt | -20% | nt
O=C(Cn1cnc2c(cnn2-c2ccccc2)c1=O)OCc1ccccc1 | 23% | 11µM* | 4µM* | -1% | 8% | 7%
Cc1cc(-c2ccc(S(=O)(=O)N3CCN(c4ccc(Cl)cc4)CC3)s2)on1 | nt | 2% | nt | nt | nt | nt
NC(=O)c1ccccc1N/C=C/C(=O)c1ccc(F)cc1 | 0.71µM* | 0.76µM* | 1µM* | 7.9µM* | 18µM* | ?
Oc1csc(Cc2nc(-c3ccc(Br)cc3)cs2)n1 | 3.2µM* | ? | 3.5µM* | 3% | ? | ?
Cc1ccc(S(=O)(=O)c2c(O)cc(C)c(NS(=O)(=O)c3ccc(Br)cc3)c2C)cc1 | nt | ? | nt | nt | -38% | nt
Cc1cccc(C)c1NC(=O)CNC(=O)Cc1ccccc1[N+](=O)[O-] | 2% | 4% | 0% | nt | nt | -2%
C/C(=N\OC(=O)c1cccc(C)c1)c1sc(-c2ccccc2)nc1C | 4µM* | -7% | 2.8µM* | -4% | ? | 5.8µM*
CCOC(=O)c1c(N2C(=O)Nc3ccccc3N2O)n[nH]c1-c1cccc(Cl)c1 | -8% | ? | 15% | -2% | -19% | -5%
Cc1[nH][nH]c(=O)c1C(c1ccc(Br)cc1)c1c(C)[nH][nH]c1=O | -1% | 0% | 4% | nt | nt | -1%
Nc1[nH]nc2c1NN(c1ccc(Cl)cc1Cl)N2 | ? | 12µM* | 30% | -3% | ? | ?
CN(C)C(=O)OC1=C(c2ccccc2)Sc2ccccc2-n2cccc21 | nt | nt | nt | nt | -16% | nt
N#Cc1ccccc1OCC(=O)N1CCN(c2ccccc2F)CC1 | nt | 0% | nt | nt | -25% | nt
CCOC(=O)c1nnc2c(-c3ccc(Cl)cc3)c(C)nn2c1N | nt | 0% | nt | nt | 0% | nt
CC(C)C(=O)O/N=C(\N)c1ccccn1 | 3% | -5% | -1% | -2% | 6% | 3%
CC(C)(C)c1ccc(NC(=O)CON=C(N)c2ccccc2)cc1 | -2% | ? | -2% | nt | nt | 2%
CC(=N/O)/C(C)=N\NC(=O)c1ccccn1 | 30% | -20% | ? | ? | ? | ?
C=Cc1cccc(C)c1 | nt | nt | nt | nt | -3% | nt
N/C(=N\OC(=O)c1ccc(Cl)cc1Cl)c1ccncc1 | 1.6µM* | 1.9µM* | 1.8µM* | nt | nt | 9.2µM*
NC(=O)Nc1ccc2c(c1)OCCO2 | 19% | 21µM* | 30% | 2% | 17% | ?
FC(F)(F)c1cc(CN2CCCC3(CCNCC3)C2)cc(C(F)(F)F)c1 | nt | nt | nt | -3% | -2% | nt
